# NS1 inh = blocks influenza NS1 protein function; Potency, µM (highest dose often 46.1 µM), inactives show at the top dose activity, positive = more growth; hit rate 0.4% among 270,000; calls by dose curve; further: actives are rising curves; nearly all actives have a fitted effect of over 50% in size
#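 Recovery from NS1-induced slow growth read by OD600 in budding yeast switched to galactose assay medium (pH 6.0, -URA) at 1:100 dilution. Compound 23 nl per well; the matching strain lacking NS1 serves as control.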
# Vaccinia Venus = vaccinia inhibition (Venus reporter). Potency, µM (doses to about 36.5 µM), for the others: top-dose activity change, negative = inhibition, most hits filed as inhibitors. Vaccinia virus Venus reporter expression, fluorescence. hit rate 0.46% among 330,000. AID 720580; calls by dose curve; tested in A549 cells; further: on the % scale 0 is the no-effect control and ±100 the full control effect; nearly all actives have a fitted effect of over 30% in size
# Pf growth 96h = inhibits malaria parasite growth, 96 h | P. falciparum luciferase reporter growth, 96 h | Potency, µM (highest dose often 28.7 µM), without a hit: at the highest dose activity change, negative = inhibition, hits mostly inhibitors | hit rate 6.9% among 320,000; further: on the % scale 0 is the no-effect control and ±100 the full control effect
#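 P. falciparum expressing integrated firefly luciferase, in erythrocytes at 2% hematocrit, 0.05% parasitemia, incubated with compounds 96 h at 37 C, 5% CO2. Growth inhibition read as loss of luminescence; two-generation exposure targets delayed-death apicoplast inhibitors.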
# Vaccinia mCherry = inhibitors of vaccinia virus infection (mCherry reporter signal) | Potency, µM (titrated, usually from 36.5 µM), for inactives: at the highest dose activity change, negative = inhibition, actives largely listed as inhibitors | Vaccinia virus mCherry reporter infection, fluorescence | hit rate 0.63% among 310,000; calls by dose curve; tested in A549 cells; further: on the % scale 0 is the no-effect control and ±100 the full control effect; nearly all actives have a fitted effect of over 35% in size
# HCV inh = inhibitors of hepatitis C virus infection. Potency, µM (highest dose often 41.8 µM), without a hit: at the highest dose activity change, negative = inhibition, usual class: inhibitors. hit rate 3.4% among 340,000. Huh7.5.1 HCVcc-Cre infection, luciferase reporter, 44 h; further: on the % scale 0 is the no-effect control and ±100 the full control effect
#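 Reporter virus HCVcc-Cre (~0.5 moi) infects cells exposed to compound; seeding density 1,000 cells/well with 4 h settling beforehand. Luminescence, 15 sec read, taken 44 h post-infection following a 15 min RT substrate incubation.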
# Pf growth 48h = P. falciparum growth inhibition at 48 hours (one generation) | P. falciparum luciferase growth in erythrocytes, 48 h | Potency, µM (titrated, usually from 28.7 µM), for the others: at the top dose activity change, negative = inhibition, usual class: inhibitors | hit rate 5.9% among 310,000 | AID 504832; further: on the % scale 0 is the no-effect control and ±100 the full control effect
#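 Here the parasites carry a stable luciferase gene and grow inside erythrocytes in Albumax-based RPMI medium with compound for one erythrocytic cycle. Activity is scored as loss of luminescent signal.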
# * = called active by the depositor; i = inactive; ? = inconclusive; . = no result given; [ ] = dose if it differs, or a comment. This is a sample that favours compounds with a hit; in the whole collection about 11% have one here. Unless noted, the call rests on the fitted dose curve; in most records, active means well fitted inhibition curve with a large enough effect; inconclusive means small, poorly fitted or top-dose-only effect, or another doubt; inactive means no such curve, though single readings can be large or run the other way. Potency means the concentration at half of the fitted maximal effect.
SMILES,NS1 inh,Vaccinia Venus,Pf growth 96h,Vaccinia mCherry,HCV inh,Pf growth 48h
Cc1ccc(O)c(C(CC(=O)NC(C)C)c2ccccc2)c1 (stereo not drawn),-2%,.,13µM*,.,?,-19%
CC(=O)N1CCc2cc(S(=O)(=O)Nc3ccc(C)cc3)ccc21,1%,-13%,-26%,-21%,-11%,13%
CCCCCCc1cc2cc(-c3nnc(-c4ccccc4OC)o3)c(=O)oc2cc1O,4%,-15%,.,?,-7%,3.7µM*
Oc1ccc(/C=C/c2ccnc3ccccc23)cc1,-3%,-29%,-103%,?,8.9µM*,?
CCOC(=O)CCc1c(C)c2ccc(OCC(=O)N(CC)CC)c(C)c2oc1=O,-9%,-5%,.,-11%,?,10µM*
CC(=O)Nc1ccc(NC(=O)C2CC(=O)Nc3ncnn32)cc1 (stereo not drawn),1%,.,6%,.,13%,9%
O=C(Nc1ccc2c(c1)CN(Cc1ccc(CO)o1)CC2)c1ccc(C(F)(F)F)cc1,6%,-18%,66%,?,11µM*,?
CCN(CC)CCCN(Cc1cc2cc(OC)c(OC)cc2[nH]c1=O)C(=O)Nc1ccccc1,3%,.,.,.,0%,?
COc1cc(C(=O)NCc2nc(C)cs2)ccc1OC1CCN(C(C)=O)CC1,6%,-8%,?,i,1%,-8%
O=C1[C@H]2[C@H](ON3CCCC[C@H]23)C(=O)N1c1cccc(C(F)(F)F)c1,.,-2%,40%,-6%,2%,15%
CC(C)COc1cccc(C(=O)Nc2ccc(N3CCOCC3)cc2N2CCOCC2)c1,.,-10%,?,-13%,7.9µM*,?
Cc1ccnc(NS(=O)(=O)c2ccc(-n3cccn3)cc2)c1,8%,.,10µM*,.,7%,47%
CCN(c1ccc(C)cc1C)S(=O)(=O)c1nnc(NC(=O)C(C)(C)C)s1,-21%,-15%,?,i,41%,10µM*
O=C(c1ccc(S(=O)(=O)NCc2ccco2)cc1)N1CCCC1,.,-14%,-16%,i,-1%,5%
OC(CCCN1CCCCC1)(c1ccccc1)c1ccc(C(F)(F)F)cc1 (stereo not drawn),.,-17%,.,?,11µM*,.
CCOc1ccc(-c2nc(-c3ccc(OC)cc3)no2)cc1OCC,-13%,.,?,.,7.9µM*,8%
Cc1ccc(-c2nn(-c3ccccc3)c3[nH]c(=O)c(CNCCN(C)C)cc23)cc1,-1%,.,-10%,.,13%,4.7µM*
O=C(CSc1nnnn1C1CC1)N1CCN(c2cccc(Cl)c2)CC1,.,.,.,.,13µM*,.
COCCNC(=O)CN1C(=O)NC2(CCOc3ccccc32)C1=O (stereo not drawn),5%,-12%,1%,i,5%,-17%
CC(C)(C)c1ccc(Cn2nnc3c(=O)[nH]c(C4CCN(C(=O)c5ccco5)CC4)nc32)cc1,?,?,-2%,-3%,15%,6.6µM*
COc1cccc(OC)c1C(=O)NCCc1ccccc1,.,.,.,.,-9%,.
CC1CCCCN1CCNC(=O)c1ccc2c(=O)n(Cc3ccc(Cl)cc3)c(=S)[nH]c2c1 (stereo not drawn),27%,?,8%,-14%,2.2µM*,3.7µM*
CC1(C)C2([N+](=O)[O-])CN(CCO)CC1([N+](=O)[O-])CN(CCO)C2,-3%,19%,-11%,6%,1%,5%
O=C(COC(=O)c1cc(-c2ccccc2)nc2ccccc12)c1ccc(Br)cc1,.,-15%,.,-1%,.,.
CCc1ccc(NC(=O)c2cc(-c3ccco3)on2)cc1,-3%,.,2.9µM*,.,0%,278%
COC(=O)c1cc(S(=O)(=O)NCCc2ccccc2)c[nH]1,-2%,-4%,28%,i,-14%,-3%
Cc1cc(C(=O)CSc2nnc(-c3ccncc3)n2-c2ccccc2)c(C)n1C,13%,.,17µM*,.,-29%,15µM*
O=C(CN1C(=O)S/C(=C\c2cccs2)C1=O)Nc1ccc(O)c(C(=O)O)c1,19%,.,10µM*,.,5%,-12%
CCOC(=O)c1c(NC(=O)CSc2nncs2)sc(C)c1-c1ccccc1,22%,?,?,?,?,-7%

# Screens from PubChem.
